Source: PubChem BioAssay (Sanford-Burnham Center for Chemical Genomics)
eIF4H FP inh: human eIF4H binding inhibitors, primary screen, translation initiation inhibitor project, biochemical, uHTS, fluorescence polarization | 0.94% of 290,000 active | Eukaryotic translation initiation factor 4H (Homo sapiens), Q15056 | inhibition, % at 35 µM | eIF4H fluorescence polarization binding assay;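 further: calls also rest on retests at 20 µM and on dose response follow-up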
PHOSPHO1 block: PubChem AID 1565. Phosphoethanolamine/phosphocholine phosphatase (Homo sapiens), Q8TCT1. recombinant PHOSPHO1, absorbance phosphatase assay. inhibition, % at 13.3 µM. 1.1% of 290,000 active; in the data active means inhibition above about 60%
Target sequence (Q8TCT1 whole entry, looked up): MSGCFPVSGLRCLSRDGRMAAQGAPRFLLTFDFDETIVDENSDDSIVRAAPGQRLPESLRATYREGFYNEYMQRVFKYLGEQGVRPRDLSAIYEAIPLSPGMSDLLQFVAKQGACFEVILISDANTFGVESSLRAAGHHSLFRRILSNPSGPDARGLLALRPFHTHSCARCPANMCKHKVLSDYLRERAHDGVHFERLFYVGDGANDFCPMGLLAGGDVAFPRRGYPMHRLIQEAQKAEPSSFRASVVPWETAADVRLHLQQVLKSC
PABP FP inh: PABP poly(A) RNA binding inhibitors, primary screen, biochemical, fluorescence polarization, uHTS; Polyadenylate-binding protein 1 (Homo sapiens), P11940; 1% of 290,000 active; inhibition, % at 35 µM;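 further: calls also rest on retests at 20 µM and on dose response follow-up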
CRFBP-R2 block: antagonists of CRF-BP/CRF-R2 complex, primary screen, cell-based, HEK293, calcium dye fluorescence, uHTS | CRF-induced calcium fluorescence | inhibition, % at 11.8 µM | 0.59% of 350,000 active | AID 588475, 2011;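 active means inhibition of the ligand-induced calcium signal above about 50% at the single tested concentration, limit read from the data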
PABP1 MLLE inh: inhibitors of PABP1 MLLE–PAM2 peptide binding, primary screen, biochemical, fluorescence polarization, FITC-PAM2, GST-MLLE; 0.36% of 360,000 active; AID 588489, 2011; inhibition, % at 20 µM; in the data active means inhibition above about 35%, passing the limit was not always enough;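 further: plate controls were DMSO wells with GST-MLLE for no effect and wells lacking GST-MLLE protein for full effect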
An asterisk follows results filed as active; ? = inconclusive; · = no result given. Sampled rows, rich in hits. Any-hit rate of the full collection: about 2.6%. Unless noted, how the calls were made is not given here.

SMILES	eIF4H FP inh	PHOSPHO1 block	PABP FP inh	CRFBP-R2 block	PABP1 MLLE inh
Cc1ccc(NC(=O)C2CCCN2C(=O)c2cccs2)cc1C (stereo not drawn)	·	·	·	54*	-3
CC(=O)c1cccc(CN2CCN(Cc3ccc(C)cc3)C(CCO)C2)c1 (stereo not drawn)	0	23	5	14	-13
COc1ccc(/C=C2\S/C(=N/S(=O)(=O)c3cccs3)NC2=O)cc1	9	-10	-7	69*	-11
COc1ccc(C(=O)Nc2ccccc2C(=O)Nc2ccc(C(=O)O)cc2)cc1	-5	9	-4	2	16
CC(C)N(C(=O)C1CC(=O)OC12CCCCC2)C(C)C (stereo not drawn)	3	-9	-6	-7	2
Nc1cc(=O)[nH]c(SCc2cccc3ccccc23)n1	5	26	12	6	9
CCOC(=O)c1c(N)sc2c1CCSC2	111*	65*	118*	-3	-15
CSc1ccccc1-c1n[nH]c(=S)o1	-2	45	-7	3	-71
CCNC(=O)c1sc(=S)n(-c2ccc(C)cc2)c1N	-4	50	-4	-4	44*
S=c1nc(C2COc3ccccc3O2)[nH][nH]1 (stereo not drawn)	6	37	-6	13	29
CCCCNc1nc(CC)c2c(c1C#N)CCCC2	13	22	0	61*	16
COc1cc(OC)c(OC)cc1/C=N/NC(=O)c1cccc(S(=O)(=O)N2CCOCC2)c1	-6	-14	-9	-8	4
O=C(c1ccco1)N(CCC(c1ccccc1)c1ccco1)Cc1ccco1 (stereo not drawn)	68*	34	23	-14	-10
COc1ccc(CCC(=O)O)c(C(CC(=O)O)C(=O)O)c1OS(=O)(=O)c1ccc(C)cc1 (stereo not drawn)	·	·	·	-11	-7
NNC(=O)COc1ccc(C(F)(F)F)cc1	5	44	-2	-2	-5
CC(C)C1=C2CCCCC2NC(=O)N1 (stereo not drawn)	0	19	19	8	62*
N#Cc1cccc(NCC(=O)Nc2ccc3c(c2)OCCO3)c1	4	5	-4	80*	14
CCOc1ccc(OCC(=O)c2c(O)c3ccccc3oc2=O)cc1	3	68*	-8	11	5
COc1ccc(C(=O)N2CCC(C)(C(=O)NS(=O)(=O)C3CC3)C2)cc1 (stereo not drawn)	·	·	·	·	2
Cc1ccc(CN2CC(N3CCN(CC4CC4)CC3)CS2(=O)=O)cc1 (stereo not drawn)	·	·	·	·	-8
Cc1ccc(NC(=O)CCNC(=O)c2ccccc2Cl)cc1S(=O)(=O)N1CCCCCC1	·	·	·	1	15
COc1ccc(/C=N/NC(=O)c2nn(-c3ccc(Cl)cc3)c(=O)c3c(N)scc23)cc1	66	100*	45	4	11
Cc1ccccc1-c1nc(S(=O)(=O)c2ccccc2)c(N2CCCC2)o1	·	·	·	8	42*
COc1ccc(/C=N/Nc2cc(N3CCCC3)nc(N3CCCC3)n2)cc1	23	-5	-10	-79	54*
Cc1cccc(NC(=S)Nc2cccc(C(F)(F)F)c2)n1	-9	9	-3	-2	14
SMILES	eIF4H FP inh	PHOSPHO1 block	PABP FP inh	CRFBP-R2 block	PABP1 MLLE inh
Cc1ccc(S(=O)(=O)c2cc3c(=O)n4ccccc4nc3n(Cc3ccco3)c2=N)cc1	78*	0	83*	-2	-14
O=C(NCc1ccc(F)cc1)c1cc(C2CCCCN2S(=O)(=O)c2ccccc2)on1 (stereo not drawn)	·	·	·	·	9
Cc1nc2sc(C(c3ccco3)N3CCN(c4ccccc4F)CC3)c(O)n2n1 (stereo not drawn)	5	94*	2	-8	12
CC(=O)c1cccc(S(=O)(=O)N2CCC(C(=O)Nc3cccc(C(=O)NC4CC4)c3)CC2)c1	·	·	·	2	-5
O=C(N1CCOCC1)N1[C@H](COCc2ccccc2)C=CS1(=O)=O	·	·	·	·	7
COc1ccc(C2CC(=O)C=C(NCc3ccc4c(c3)OCO4)C2)cc1 (stereo not drawn)	-4	61*	-2	-7	4
CCCCNC(=O)CC1S/C(=N/N=C/c2ccc(OC)cc2)NC1=O (stereo not drawn)	10*	-11	84	-10	-14
Cc1cc(C(=O)NC2Cc3ccccc3C2)c(C)o1	96*	51	72*	4	2
Cc1cc(C(=O)c2ccc(C(C)(C)C)cc2)c(NC(=O)CCl)s1	-4	0	-3	-64	5
C=C(C)COc1ccc(-c2[nH]ncc2Oc2ccc(OC)cc2)c(O)c1	0	17	-18	39	-4
COc1ccc(Cl)cc1NC(=O)c1cccc([N+](=O)[O-])c1O	·	·	·	83*	-9
Cn1c(=O)c(=O)n(C)c2cc(S(=O)(=O)Nc3ccc4c(c3)OCCO4)ccc21	1	55	17	3	-4
C=CCn1c(SCC(=O)O)nnc1-c1ccc(C(C)(C)C)cc1	-7	94*	10	21	-115
NC(=O)c1c(NC(=O)Cn2nc(C(=O)O)c3ccccc3c2=O)sc2c1CCC2	?	10	3.6*	6	-1
C=C(C)COc1ccc(-c2[nH]ncc2Oc2ccccc2OC)c(O)c1	-10	21	-7	51*	4
Cc1ccc(NC(=O)COC(=O)CCC(=O)c2cccs2)c(Br)c1	·	·	·	59*	-5
CCN(CC)CC(O)c1ccc2ccc3ccc(O)cc3c2c1 (stereo not drawn)	·	·	·	5	10
CCOC(=O)c1c(C)[nH]c(C)c1S(=O)(=O)NC(CC)CN1CCOCC1 (stereo not drawn)	94*	65*	64*	-3	1
COc1cc(NC(=O)[C@H](C)NC(=O)N2CCn3c2nc2ccccc23)cc(OC)c1	-1	44	-1	86*	-1
CCOC(=O)C(=CN=C(N)Nc1nc2ccccc2o1)C(=O)OCC	12	20	-2	-23	9
COc1ccc(CNC(=O)C(c2ccco2)N(Cc2cccs2)C(=O)Cc2cccs2)cc1 (stereo not drawn)	-9	7	-5	-15	7
O=C(NCC1CCCO1)C1CCCN1C(=O)Nc1ccc(Cl)cc1 (stereo not drawn)	4	60*	0	33	-19
COc1ccc2c(-c3ccccc3)cc(SCC(N)=O)nc2c1	80*	25	53*	-3	-77
Cc1cc(C)n(C(=O)CNC(=O)c2ccccc2Br)n1	-4	30	-2	97*	-2
CCC1(c2ccccc2)NC(=S)N(c2ccc(C)c(C)c2)N1 (stereo not drawn)	-4	21	4	-16	1
